The whole screen tested about 310,000 compounds, of which about 11,000 (3.5%) were called active. Another 4% or so got no clear call; they are omitted. The rule behind the calls is not given here. The entries come from a sample that favours actives as a whole.
These compounds were tested against T1, 4'-phosphopantetheinyl transferase ffp (Bacillus subtilis) (UniProt Q9F4F7) (assay: qHTS Assay for Inhibitors of Bacillus subtilis Sfp phosphopantetheinyl transferase (PPTase).).
T1 sequence (whole entry): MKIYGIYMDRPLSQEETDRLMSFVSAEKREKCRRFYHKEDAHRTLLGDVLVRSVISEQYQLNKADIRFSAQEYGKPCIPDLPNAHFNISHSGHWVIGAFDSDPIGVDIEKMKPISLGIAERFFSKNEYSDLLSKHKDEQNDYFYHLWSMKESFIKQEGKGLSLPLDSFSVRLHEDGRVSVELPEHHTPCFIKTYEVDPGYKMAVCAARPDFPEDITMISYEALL
Type: functional
With `Cl[Te]1(Cl)OCCO1` the Potency was 0.158 µM (active).
